According to the supplement of paper PMC3334620:
Whole data set: some 33,000 sequences, median “E-score (-0.5 to 0.5)” near -0.0014, cut for the highest 2% near 0.25. Many of the other results were omitted from the sample, so the highest values are more common in it than they were.

molecular target: T1, Cad1 (UniProt P24813); assay: PBM E-score (8-mer binding enrichment) (E-score (-0.5 to 0.5)); higher = stronger / more preferred TF binding; conditions: protein concentration: 100 nM; construct: GST-full length
T1 sequence: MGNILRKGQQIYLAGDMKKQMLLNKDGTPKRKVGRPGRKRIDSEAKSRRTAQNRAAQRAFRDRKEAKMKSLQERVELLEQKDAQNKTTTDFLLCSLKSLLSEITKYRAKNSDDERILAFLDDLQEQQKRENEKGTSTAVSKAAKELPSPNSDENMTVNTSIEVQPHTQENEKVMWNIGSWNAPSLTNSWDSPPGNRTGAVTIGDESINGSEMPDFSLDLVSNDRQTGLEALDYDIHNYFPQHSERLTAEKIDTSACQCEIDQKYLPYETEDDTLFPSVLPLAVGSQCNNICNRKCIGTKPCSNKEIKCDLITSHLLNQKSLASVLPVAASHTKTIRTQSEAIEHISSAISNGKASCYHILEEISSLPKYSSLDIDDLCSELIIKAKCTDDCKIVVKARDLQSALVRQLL
Procedure: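 Universal 'all 10-mer' protein binding microarrays (Agilent AMADID 015681) probed with GST-tagged S. cerevisiae TFs (full-length or DBD) made by in vitro transcription/translation (PURExpress), about 100-200 nM. Bound TF was detected with fluorescent anti-GST. Each ungapped 8-mer (which stands for itself and its reverse complement) is scored by the PBM enrichment score (E-score), a modified Wilcoxon-Mann-Whitney statistic from -0.5 to +0.5, computed with the Universal PBM Analysis Suite. Scale: above 0.35 generally sequence-specific binding.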

Point of comparison: ACAGACAA, “PBM E-score” value 0.29. Against it:
- CTCGGGCA — lower, 0.0974
- AGTGTGGG — lower, -0.0209
- GCACGTGC — higher, 0.32
- GCACGTGA — lower, 0.0273
- CCACGTGC — lower, 0.00023
- GTCAGACA — lower, 0.116
- AAGGTCGT — lower, 0.0718
- CCTAGACC — lower, -0.179
- GGTTAGAA — lower, -0.111
- AAGCTCGC — lower, 0.224
- CAGCTCGA — lower, 0.0283
- AAGCTCGA — lower, 0.263
- TTGGCAAA — lower, 0.121
- ATAGATTG — lower, 0.0192
- GACCCGGC — lower, -0.0968
- GCTGAGCC — lower, -0.119
- AACGCTTC — lower, -0.0949
- TATCAACA — lower, 0.0364
- GATCAGCA — lower, 0.141
- AATCAGCC — lower, 0.0909
- AATCAGCT — lower, 0.274
- AATCAGCG — lower, 0.211
- AATCAACA — lower, 0.275
- AATCAGCA — lower, 0.258
- CATCAGCA — lower, 0.01
- GATCAACA — lower, 0.131
- CGACAGCA — lower, 0.0252
- AGTTCAGA — lower, -0.104
- CAACATGA — lower, 0.144
- CACTAGAA — lower, -0.0573
- GTTTGTTA — lower, 0.202
- CTTTGTCA — lower, 0.278
- GTTTGTCA — higher, 0.317
- GATTGTCA — lower, 0.117
- CTTTGTTA — lower, 0.222
- CTTTGTCC — lower, 0.058
- AAGATTAG — lower, 0.144
- GTCTGCGA — lower, 0.0486
- AGACCGGA — lower, -0.062
- CTCGCGAC — lower, 0.15
- TTCGCGAA — higher, 0.343
- ATCGCGAC — lower, 0.195
- GTCGCGAA — lower, 0.0594
- GTCGCGAC — higher, 0.391
- TCCGCGAA — lower, 0.202
- GGGCCTCA — lower, -0.0631
- ATCATTTC — lower, 0.136
- GGCTCATA — lower, 0.0877
- CAACAGGA — lower, -0.182
- ACCTCGGG — lower, -0.173
- GCGCTTAC — higher, 0.299
- CCGCTTAC — lower, 0.184
- CTGCTTAA — lower, 0.0117
- CTGCTTAC — lower, 0.276
- GCGCTTAA — lower, 0.106
- ATGCTTAC — lower, 0.112
- ACCGTATA — lower, -0.00739
- CAAAAGAC — lower, -0.00184
- ATCATAAC — lower, 0.273
- ATCATAAT — lower, 0.144
- ATCATAAG — lower, 0.0855
- CTTCGTTA — lower, -0.0282
- AATTAATA — higher, 0.432
- AATTAAGA — lower, 0.104
- ACTTAATA — lower, 0.186
- AATTAATT — lower, 0.285
- AATTAATG — lower, 0.242
- AATTAATC — lower, 0.227
- AGCGAACA — lower, 0.195
- CGCCAACA — lower, 0.157
- AAAAAAAC — lower, 0.121
- CAAATGGG — lower, 0.0861
- CCATATCA — lower, -0.00962
- GCATATCA — lower, 0.278
- TCATATCA — lower, 0.0259
- CCATGCAG — lower, -0.0439
- GCGGAAGC — lower, 0.0712
- AGCGGCTC — lower, -0.0559
- ACGGAAAA — lower, 0.24
- ACGGAAAC — lower, -0.0435
- ACGGATAG — lower, 0.0118
- ACGGATAT — lower, 0.254
- ACGGAAAT — lower, 0.288
- ACGGATAA — lower, 0.0973
- AGGGTTGA — lower, -0.0586
- GGATCGAA — lower, 0.045
- CTTCTCGA — lower, 0.0254
- ACGGCTGA — lower, 0.0503
- CAGCCATG — lower, -0.077
- CTAATATA — lower, 0.239
- AAAATATA — lower, 0.208
- CAAATATA — lower, -0.0118
- TAAATATA — lower, 0.277
- GTAATATA — higher, 0.327
- AAAATATC — lower, 0.198
- GATAAATA — lower, 0.123
- CATAAATA — lower, 0.171
- TATAAATA — lower, 0.25
- ATAATATA — lower, 0.227
- CAAATATC — lower, 0.261
- CAAATATG — lower, 0.135
- ATCCCTTG — lower, -0.131
- ACAATAGT — lower, 0.109
- GCAGCGGA — lower, -0.0753
- AGAGAGAA — lower, -0.0532
- ACACTAAA — lower, 0.144
- TTGCACAA — lower, 0.0972
- CCAAAAAC — lower, 0.116
- AAGTCTGG — lower, 0.105
- AATAAATA — higher, 0.313
- AATAAAAG — lower, 0.0174
- TAAAAATA — lower, 0.277
- AATAAAAA — lower, 0.264
- AATAAATG — lower, 0.0809
- AATAAATT — lower, 0.282
- AAAAAATA — lower, 0.0934
- AATAAAGA — lower, 0.195
- AATAAACT — lower, 0.12
- AATAAATC — lower, -0.0137
- CTAAAATA — lower, 0.0866
- AATAAAAT — lower, 0.166
- AACCCGTG — lower, -0.317
- CCCACCCC — lower, 0.0432
- CGCTATGA — lower, 0.119
- CCCTTGGA — lower, 0.00683
- CGTATTAA — lower, 0.0596
- ACTAGAAT — lower, 0.0557
- ACTGCATC — lower, -0.00501
- ATCAGAGA — lower, -0.0164
- AGCGAAAT — lower, -0.184
- CATATCGC — lower, 0.0925
- ATACCATA — lower, 0.27
- ATACCATG — lower, -0.0699
- GTACCATA — lower, -0.158
- ATTTAACA — lower, 0.193
- GCCTGAGA — lower, -0.169
- ATGGGACC — lower, -0.00547
- CAGCCACC — lower, -0.0873
- ACTGACAA — lower, 0.264
- TCTGACAA — lower, 0.25
- TCAGAAAA — lower, -0.145
- ACTGACAT — lower, -0.0482
- ACAGAAAC — lower, 0.116
- TGTGACAA — lower, 0.0395
- ACTGACAC — lower, -0.0887
- ACAGAAAA — lower, 0.281
- ACAGACAC — lower, 0.122
- ACAGACAG — lower, 0.0659
- CCTGACAA — lower, -0.0066
- TGCATACA — lower, 0.0433
- AGGTGCAA — lower, -0.0504
- CTTTCATC — lower, 0.0102
- GGCCTCAC — lower, 0.0157
- GGCTTAAC — lower, 0.0615
- CTTGGCTA — lower, 0.134
- GGCTTCAA — lower, -0.139
- CACAGCCG — lower, 0.0914
- TAATCCCA — lower, -0.0386
- CACACTTC — lower, 0.0239
- AGTACCTG — lower, -0.0799
- CAGAGGGC — lower, -0.213
- CGTGCCAC — lower, -0.091
- CGCATTCC — lower, -0.216
- GCTGACAA — higher, 0.412
- GCTGACAC — lower, 0.247
- CATGACAA — lower, 0.165
- GATGACAA — higher, 0.304
- GTTGACAA — lower, 0.166
- GATGACAC — lower, 0.0339
- CGCAATCC — lower, 0.248
- CCTGATCG — lower, -0.0975
